These results are taken from PubChem BioAssay (NCI).

About 83,000 compounds went through this panel and 20% of them were active in at least one assay; those are over-represented in the sample as a whole.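 Compound tested at a single concentration for 48 hours in 96-well plates; a percent growth value below 10 was scored as active.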 Activity calls are given as the source filed them.

The first test deals with RPMI-8226 leukemia. Briefly: NCI-60 one-dose screen, 48 h (100 = growth as untreated, 0 = no growth, -100 = all killed). As to conditions: 10 µM unless noted.
Regarding `COc1cc(NC(=O)NCc2ccco2)ccc1-c1ccc(NC(=O)NCc2ccco2)cc1OC`, the growth is 65.2% (inactive).

Take `COc1cnc2c(c1)C(=O)c1c-2n(CCCN2CCC(O)CC2)c(=O)c2cc(F)ccc12`: the growth is -26.2% (active).

Take `CCOC(=O)C1=CCC(n2cc(C)c(=O)[nH]c2=O)O1` (stereo not drawn): the growth is 106% (inactive).

As to `CCSc1nc(Nc2ccc(S(=O)(=O)Nc3ccon3)cc2)c(C#N)c(-c2cccc(Br)c2)n1`, the growth is 79.3% (inactive).

With `C[C@H]1O[C@@H](O[C@H]2[C@@H](O)C[C@H](O[C@H]3[C@@H](O)C[C@H](O[C@H]4CC[C@]5(C)C6C[C@@H](O)[C@]7(C)[C@@H](C8=CC(=O)OC8)CC[C@]7(O)C6CC[C@@H]5C4)O[C@@H]3C)O[C@@H]2C)C[C@H](O)[C@@H]1O` (stereo partly drawn), the growth was -23.7% (active).

For `Cc1ccc(NC(=O)c2sc3nc4c(cc3c2N)C(=O)CCC4)cc1`, the growth is 93.4% (inactive).

Take `COc1ccc(-c2nnc3c4[nH]cnc4ncn23)c(OC)c1`: the growth was 9.32% (active).

For `Cc1ccc(N/N=C(/C(=O)c2ccc(Cl)cc2)c2nc(C)cc(=O)[nH]2)cc1`, the growth was 85.1% (inactive).

As for `Cc1ccc(/C=C/C(=O)c2ccc(F)cc2)s1`, the growth is 18.6% (inactive).

On to `CNNc1ncnc2c1cnn2-c1ccc(S(N)(=O)=O)cc1`, for which the growth is 94% (inactive).

Consider `OC(c1cc(-c2cccc(Cl)c2)nc2ccccc12)C1CCCCN1` (stereo not drawn), for which the growth is -26.8% (active).

As for `COc1ccc2c(c1)sc1nc(-c3ccc(Br)cc3)cn12`, the growth is 112% (inactive).

On to `COc1ccccc1NC(=O)c1sc2nc3c(cc2c1N)C(=O)CCC3`, for which the growth is 84.3% (inactive).

For the compound `N#CC(C#N)C(C#N)C#N`, the growth is 107% (inactive).

Take `COc1ccc(C2=NN(C(C)=O)C(c3c(C)nn(-c4ccccc4)c3N3CCOCC3)C2)cc1` (stereo not drawn): the growth was 97.9% (inactive).

Take `CCSc1nc(-c2ccco2)n2nc(-c3ccco3)cc2n1`: the growth was 52.8% (inactive).

As for `O=C(Nc1ccc2c(c1)C(=O)c1ccccc1-2)c1ccccc1`, the growth was 63.5% (inactive).

`CN(C)c1ccc(-c2nc3ncc(Br)cc3o2)cc1`: the growth was 74% (inactive).

Take `c1ccc(COc2ccc(Nc3ncnc4c3cnn4-c3ccccc3)cc2)cc1`: the growth is 96.5% (inactive).

As for `Cc1ccccc1NC(=O)N/C(N)=N/c1nc2ccccc2s1`, the growth is 16.3% (inactive).

Consider `Cc1ccc(C2=NNC(c3sc(Cl)nc3Cl)C2)cc1` (stereo not drawn), for which the growth is 97.9% (inactive).

Turning to `N#Cc1ccccc1C#Cc1ccccc1C#Cc1ccc(OCCCCCCOc2ccc(C#Cc3ccccc3C#Cc3ccccc3C#N)cc2)cc1`, the growth is 108% (inactive).

`C=CCN(/C=C/CN(CC=C)CC=C)CC=C`: the growth is 95.8% (inactive).

For `C[C@@H]1CN(c2nc3c(cc2F)c(=O)c(C(=O)O)cn3C(C)(C)C)C[C@H](C)N1`, the growth was 114% (inactive).

Take `CCN(CC)c1ccc(N=C2C=CC(=O)C=C2NC(C)=O)cc1`: the growth was 89.8% (inactive).

`COc1ccc(NS(=O)(=O)N2CCCCC2)cc1`: the growth was 102% (inactive).

For `COc1cc(/C=C2\CN(S(=O)(=O)c3ccc(C)cc3)C/C(=C\c3cc(CN4CCOCC4)c(O)c(OC)c3)C2=O)cc(CN2CCOCC2)c1O`, the growth is -24.8% (active).

With `Cc1ccc(C2=Nc3c(ccc4c(C)c(C)c(=O)oc34)OC2)cc1`, the growth is 94.4% (inactive).

For the compound `NC(=O)c1cc(Cl)ccc1NC(=O)c1ccccc1-c1ccccc1`, the growth is 19% (inactive).

As for `CC12CCC3C(=CCc4cc(O)ccc43)C1CCC2=O` (stereo not drawn), the growth is 87.8% (inactive).

Take `CCOC(=O)OCC(=O)[C@@]1(O)CC[C@H]2[C@@H]3CCC4=CC(=O)CC[C@]4(C)[C@H]3[C@@H](O)C[C@@]21C`: the growth is 64.3% (inactive).

Turning to `O=C1NCCc2c1noc2-c1ccccc1`, the growth is 113% (inactive).

With `O=C1C=CC(=O)N1c1ccccc1N1C(=O)C=CC1=O`, the growth was 124% (inactive).

`Cc1cnc2nc(-c3ccc(N(C)C)cc3)cn2c1`: the growth is 117% (inactive).

As for `Cc1n(Cc2ccc3ccccc3c2)c2ccccc2[n+]1Cc1ccc2ccccc2c1`, the growth was -57.7% (active).

For the compound `CC1C(=O)NC2=Nc3ccccc3C(=O)NN21` (stereo not drawn), the growth is 90.3% (inactive).

Turning to `CC(C)N(Cc1ccccc1)c1c(S)ssc1=S`, the growth is -65.4% (active).

As to `COc1cc(C2CC(c3ccc(C)cc3)=NN2C=O)ccc1OCCN(C)C` (stereo not drawn), the growth was 90.2% (inactive).

For the compound `CCN(CC)CCSc1ncnc2c1cnn2-c1ccc(S(N)(=O)=O)cc1`, the growth was 98.2% (inactive).

Another test deals with OVCAR-8 ovarian. The description is as above. As to conditions: 10 µM unless noted.
For `COc1cc(NC(=O)NCc2ccco2)ccc1-c1ccc(NC(=O)NCc2ccco2)cc1OC`, the growth is 36.7% (inactive).

Consider `COc1cnc2c(c1)C(=O)c1c-2n(CCCN2CCC(O)CC2)c(=O)c2cc(F)ccc12`, for which the growth was -6.45% (active).

With `CCOC(=O)C1=CCC(n2cc(C)c(=O)[nH]c2=O)O1` (stereo not drawn), the growth was 97.9% (inactive).

Regarding `CCSc1nc(Nc2ccc(S(=O)(=O)Nc3ccon3)cc2)c(C#N)c(-c2cccc(Br)c2)n1`, the growth is 91.2% (inactive).

In the case of `C[C@H]1O[C@@H](O[C@H]2[C@@H](O)C[C@H](O[C@H]3[C@@H](O)C[C@H](O[C@H]4CC[C@]5(C)C6C[C@@H](O)[C@]7(C)[C@@H](C8=CC(=O)OC8)CC[C@]7(O)C6CC[C@@H]5C4)O[C@@H]3C)O[C@@H]2C)C[C@H](O)[C@@H]1O` (stereo partly drawn), the growth is -93.5% (active).

On to `Cc1ccc(NC(=O)c2sc3nc4c(cc3c2N)C(=O)CCC4)cc1`, for which the growth was 98.3% (inactive).

In the case of `COc1ccc(-c2nnc3c4[nH]cnc4ncn23)c(OC)c1`, the growth is 18.4% (inactive).

Regarding `Cc1ccc(N/N=C(/C(=O)c2ccc(Cl)cc2)c2nc(C)cc(=O)[nH]2)cc1`, the growth was 101% (inactive).

In the case of `Cc1ccc(/C=C/C(=O)c2ccc(F)cc2)s1`, the growth is 43.6% (inactive).

In the case of `CNNc1ncnc2c1cnn2-c1ccc(S(N)(=O)=O)cc1`, the growth is 81.8% (inactive).

On to `OC(c1cc(-c2cccc(Cl)c2)nc2ccccc12)C1CCCCN1` (stereo not drawn), for which the growth was -52.6% (active).

For `COc1ccc2c(c1)sc1nc(-c3ccc(Br)cc3)cn12`, the growth is 102% (inactive).

With `COc1ccccc1NC(=O)c1sc2nc3c(cc2c1N)C(=O)CCC3`, the growth is 90.6% (inactive).

With `N#CC(C#N)C(C#N)C#N`, the growth is 97.4% (inactive).

Turning to `COc1ccc(C2=NN(C(C)=O)C(c3c(C)nn(-c4ccccc4)c3N3CCOCC3)C2)cc1` (stereo not drawn), the growth is 94.4% (inactive).

In the case of `CCSc1nc(-c2ccco2)n2nc(-c3ccco3)cc2n1`, the growth was 97.1% (inactive).

Turning to `O=C(Nc1ccc2c(c1)C(=O)c1ccccc1-2)c1ccccc1`, the growth is 37.8% (inactive).

As to `CN(C)c1ccc(-c2nc3ncc(Br)cc3o2)cc1`, the growth was 99.6% (inactive).

With `c1ccc(COc2ccc(Nc3ncnc4c3cnn4-c3ccccc3)cc2)cc1`, the growth is 113% (inactive).

In the case of `Cc1ccccc1NC(=O)N/C(N)=N/c1nc2ccccc2s1`, the growth was 19.7% (inactive).

As for `Cc1ccc(C2=NNC(c3sc(Cl)nc3Cl)C2)cc1` (stereo not drawn), the growth is 100% (inactive).

With `N#Cc1ccccc1C#Cc1ccccc1C#Cc1ccc(OCCCCCCOc2ccc(C#Cc3ccccc3C#Cc3ccccc3C#N)cc2)cc1`, the growth is 98.7% (inactive).

For the compound `C=CCN(/C=C/CN(CC=C)CC=C)CC=C`, the growth is 95.8% (inactive).

Take `C[C@@H]1CN(c2nc3c(cc2F)c(=O)c(C(=O)O)cn3C(C)(C)C)C[C@H](C)N1`: the growth is 94.8% (inactive).

For the compound `CCN(CC)c1ccc(N=C2C=CC(=O)C=C2NC(C)=O)cc1`, the growth is 94% (inactive).

As for `COc1ccc(NS(=O)(=O)N2CCCCC2)cc1`, the growth is 105% (inactive).

For the compound `COc1cc(/C=C2\CN(S(=O)(=O)c3ccc(C)cc3)C/C(=C\c3cc(CN4CCOCC4)c(O)c(OC)c3)C2=O)cc(CN2CCOCC2)c1O`, the growth was 2.94% (active).

Take `Cc1ccc(C2=Nc3c(ccc4c(C)c(C)c(=O)oc34)OC2)cc1`: the growth was 98.6% (inactive).

Consider `NC(=O)c1cc(Cl)ccc1NC(=O)c1ccccc1-c1ccccc1`, for which the growth was 32% (inactive).

Consider `CC12CCC3C(=CCc4cc(O)ccc43)C1CCC2=O` (stereo not drawn), for which the growth is 101% (inactive).

Consider `CCOC(=O)OCC(=O)[C@@]1(O)CC[C@H]2[C@@H]3CCC4=CC(=O)CC[C@]4(C)[C@H]3[C@@H](O)C[C@@]21C`, for which the growth was 94.5% (inactive).

For `O=C1NCCc2c1noc2-c1ccccc1`, the growth is 109% (inactive).

With `O=C1C=CC(=O)N1c1ccccc1N1C(=O)C=CC1=O`, the growth is 107% (inactive).

As to `Cc1cnc2nc(-c3ccc(N(C)C)cc3)cn2c1`, the growth was 103% (inactive).

For the compound `Cc1n(Cc2ccc3ccccc3c2)c2ccccc2[n+]1Cc1ccc2ccccc2c1`, the growth is -31.1% (active).

As for `CC1C(=O)NC2=Nc3ccccc3C(=O)NN21` (stereo not drawn), the growth is 99.7% (inactive).

On to `CC(C)N(Cc1ccccc1)c1c(S)ssc1=S`, for which the growth was 14.7% (inactive).

As to `COc1cc(C2CC(c3ccc(C)cc3)=NN2C=O)ccc1OCCN(C)C` (stereo not drawn), the growth was 92.6% (inactive).

On to `CCN(CC)CCSc1ncnc2c1cnn2-c1ccc(S(N)(=O)=O)cc1`, for which the growth was 83.5% (inactive).
